Several values for one entry are separate records, joined by “and”; a condition that tells them apart may be missing. Equal entries are not always repeated. Inconclusive results are not listed. Where a call stands in place of a potency, no number is given. Where a structure was tested more than once in an assay, its records may differ in their call. Activity calls are given as the source filed them. Unless noted, calls come from the whole dose curve; as a rule, active = well fitted curve in the direction sought with a large enough effect in the repeat runs; inconclusive = weak or mixed curves; inactive = no such curve, though single readings can be large; an effect the other way counts as inactive or inconclusive.
Key:
[1] = qHTS assay for small molecule agonists of the p53 signaling pathway (AID 651631; calls by dose curve; note: nearly all actives have a fitted effect of over 15% in size; note: potency is the fitted concentration of half-maximal effect)
In short: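 Agonist mode screen using a stably integrated beta-lactamase gene under p53 response elements in HCT-116 cells. Compound exposure lasts 16 h at 37 °C; fluorescence intensity is measured following 2 h FRET substrate loading.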

[2] = qHTS assay for small molecules that induce genotoxicity in human embryonic kidney cells expressing luciferase-tagged ATAD5 (AID 651632); note: nearly all actives have a fitted effect of over 15% in size; note: potency is the fitted concentration of half-maximal effect
In short: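 A rise in luciferase signal from ATAD5-tagged HEK293T cells marks genetic stress. Cells were exposed to compounds for 16 hr at 37C, 5% CO2, then luciferase was quantified after a 30 min room-temperature incubation with Amplite.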

[3] = qHTS assay for small molecule agonists of the p53 signaling pathway - cell viability (AID 651633; calls by dose curve; note: nearly all actives have a fitted effect of over 30% in size; note: potency is the fitted concentration of half-maximal effect)
In short: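 p53RE-bla cells were treated with compound for 16 hours at 37 C. Cytotoxicity was then measured as CellTiter-Glo luminescence after 30 min at room temperature.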

[4] = qHTS assay for small molecules that induce genotoxicity in human embryonic kidney cells expressing luciferase-tagged ATAD5 - cell viability (AID 651634; calls by dose curve; note: nearly all actives have a fitted effect of over 25% in size; note: potency is the fitted concentration of half-maximal effect)
In short: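 Cytotoxicity counter-readout: after 15.5 hr compound treatment at 37C, live-cell protease activity in ATAD5-luciferase HEK293T cells measured by CellTiter-Fluor fluorescence, 30 min development at 37C.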

[5] = qHTS assay for small molecule disruptors of the mitochondrial membrane potential - cell viability (AID 720634; calls by dose curve; note: nearly all actives have a fitted effect of over 20% in size; note: potency is the fitted concentration of half-maximal effect)
In short: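 Cytotoxicity was quantified from ATP content by CellTiter-Glo luminescence in the same wells as the MMP dye read-out. HepG2 (2,000 cells/well) were plated overnight and exposed to compounds for 1 hr at 37 C.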

[6] = qHTS assay for small molecule disruptors of the mitochondrial membrane potential (AID 720635); note: potency is the fitted concentration of half-maximal effect
In short: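 HepG2 cells exposed to compound 1 hr at 37C, then Mito-MPS dye 30 min. Ratio read of aggregate (540/590 nm) versus monomer (490/535 nm) fluorescence.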

[7] = qHTS assay to test for compound auto fluorescence at 590 nm (red) in HepG2 cells (AID 720674)
In short: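 HepG2 cells, 2,000 per well in MEM with 10% FBS, attached overnight at 37 C, then got 23 nL compound or DMSO. After 1 hr at 37 C, 5% CO2, red fluorescence was read at 540/590 nm against Rose Bengal sodium as reference.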

[8] = qHTS assay to test for compound auto fluorescence at 590 nm (red) in HEK293 cells (AID 720679)
In short: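 Autofluorescence equivalency to Rose Bengal sodium, 540/590nm, in HEK293 cells exposed overnight to 23 nL compound per well.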

[9] = qHTS assay to test for compound auto fluorescence at 535 nm (green) in HEK293 cells (AID 720680)
[10] = qHTS assay to test for compound auto fluorescence at 460 nm (blue) in HEK293 cell free culture (AID 720681)
In short: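 Compounds were added to cell-free DMEM with 10% FBS and fluorescence read directly. The blue channel used 405 nm excitation and 460 nm emission, with triamterene as the reference fluorophore.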

[11] = qHTS assay to test for compound auto fluorescence at 535 nm (green) in HEK293 cell free culture (AID 720682)
In short: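 No cells present: wells hold DMEM supplemented with 10% FBS, into which compound or vehicle is pinned. Green emission is then recorded (485 nm excitation, 535 nm emission) and scaled to fluorescein.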

[12] = qHTS assay to test for compound auto fluorescence at 590 nm (red) in HEK293 cell free culture (AID 720683)
In short: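 Cell-free wells of DMEM with 10% FBS received compound, and intrinsic fluorescence was read at excitation/emission 540/590 nm. Values expressed as equivalence to Rose Bengal sodium.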

[13] = qHTS assay to test for compound auto fluorescence at 590 nm (red) in HepG2 cell free culture (AID 720684)
In short: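 Auto fluorescence equivalency versus Rose Bengal sodium, red channel Ex/Em 540/590 nm; compounds in cell-free MEM/10% FBS; DMSO vehicle control.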

[14] = qHTS assay to test for compound auto fluorescence at 460 nm (blue) in HepG2 cell free culture (AID 720685)
In short: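 Cell-free plates of MEM plus 10% FBS received 23 nL compound or DMSO vehicle; blue-channel (405/460 nm) intensity scored against triamterene as reference fluorophore.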

[15] = qHTS assay to test for compound auto fluorescence at 535 nm (green) in HepG2 cell free culture (AID 720686)
[16] = qHTS assay to test for compound auto fluorescence at 460 nm (blue) in HepG2 cells (AID 720687)
In short: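 HepG2 cells in MEM with 10% FBS, attached overnight at 37 C, were exposed to compound or DMSO for 1 hr at 37 C, 5% CO2. Blue fluorescence was read at 405/460 nm, with triamterene as reference fluorophore.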

[17] = target: Glucocorticoid receptor (Homo sapiens) (UniProt P04150); assay: qHTS assay to identify small molecule agonists of the glucocorticoid receptor (GR) signaling pathway (AID 720691; active = well fitted activation curve with a large enough effect in the signal ratio in the repeat runs, not every such curve was filed as active; the % refers to the signal ratio)
In short: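 Agonist-mode qHTS in HeLa cells stably expressing a glucocorticoid-response-element beta-lactamase reporter. Fluorescence intensity read with FRET substrate (2 h, room temperature) after 18 h compound treatment at 37 C.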

[18] = target: Glucocorticoid receptor (Homo sapiens) (UniProt P04150); assay: qHTS assay to identify small molecule antagonists of the glucocorticoid receptor (GR) signaling pathway (AID 720692; active = well fitted inhibition curve with a large enough effect in the signal ratio in the repeat runs, not every such curve was filed as active; the % refers to the signal ratio; note: potency is the fitted concentration of half-maximal effect)
In short: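 Inhibition of dexamethasone-driven (5 nM final) beta-lactamase expression was measured in GRE-reporter HeLa cells over 18 h at 37C. Fluorescence was read after 2 h with the B/G FRET substrate at room temperature.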

[19] = qHTS assay to test for compound auto fluorescence at 535 nm (green) in HepG2 cells (AID 720675)
[20] = qHTS assay to test for compound auto fluorescence at 460 nm (blue) in HEK293 cells (AID 720678)
In short: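 Auto fluorescence in the blue band was quantified as triamterene equivalency. HEK293 cells were seeded at 2,000/well, dosed after a 4-5 hr attachment, and kept overnight at 37C before the 405/460 nm reading.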

Glucocorticoid receptor (Homo sapiens), sequence (P04150 whole entry, looked up): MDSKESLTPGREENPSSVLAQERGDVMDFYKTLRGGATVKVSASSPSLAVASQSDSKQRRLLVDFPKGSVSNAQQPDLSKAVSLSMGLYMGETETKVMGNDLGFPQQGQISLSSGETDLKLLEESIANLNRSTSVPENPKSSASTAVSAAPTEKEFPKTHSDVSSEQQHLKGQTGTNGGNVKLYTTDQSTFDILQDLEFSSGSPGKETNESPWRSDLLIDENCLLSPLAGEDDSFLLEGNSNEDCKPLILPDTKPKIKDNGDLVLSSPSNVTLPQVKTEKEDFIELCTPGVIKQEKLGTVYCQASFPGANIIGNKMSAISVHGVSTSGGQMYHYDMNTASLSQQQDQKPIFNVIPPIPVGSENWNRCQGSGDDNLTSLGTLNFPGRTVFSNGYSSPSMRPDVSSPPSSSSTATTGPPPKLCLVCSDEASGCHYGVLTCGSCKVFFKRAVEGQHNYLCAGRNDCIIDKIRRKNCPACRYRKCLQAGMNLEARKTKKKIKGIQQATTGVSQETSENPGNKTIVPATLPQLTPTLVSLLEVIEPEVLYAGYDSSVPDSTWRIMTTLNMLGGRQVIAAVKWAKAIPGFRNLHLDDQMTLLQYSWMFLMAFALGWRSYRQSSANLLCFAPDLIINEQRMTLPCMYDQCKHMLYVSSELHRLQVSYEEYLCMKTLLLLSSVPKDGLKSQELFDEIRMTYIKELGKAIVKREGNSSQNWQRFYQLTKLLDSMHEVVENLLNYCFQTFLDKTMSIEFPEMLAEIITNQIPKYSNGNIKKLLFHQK

Compound | Potency [1] | Potency [2] | Potency [3] | Potency [4] | Potency [5] | Potency [6] | outcome [7] | outcome [8] | outcome [9] | Potency [10] | outcome [11] | outcome [12] | outcome [13] | Potency [14] | outcome [15] | Potency [16] | outcome [17] | Potency [18] | outcome [19] | Potency [20]
CCOS(=O)(=O)OCC | inactive | inactive | inactive | inactive | inactive | inactive | inactive | inactive | inactive | inactive | inactive | inactive | inactive | inactive | inactive | inactive | inactive | inactive | – | –
ClC(Cl)(Cl)Br | inactive | inactive | inactive | inactive | inactive | inactive | inactive | inactive | inactive | inactive | inactive | inactive | inactive | inactive | inactive | inactive | inactive | inactive | inactive | inactive
N#Cc1c(Cl)c(Cl)c(Cl)c(C#N)c1Cl | 21.3 µM (active) and 30.6 µM (active) | 424 nM (active) and 864 nM (active) | 6.73 µM (active) and 9.69 µM (active) | 30 µM (active) and 8.63 µM (active) | 19 µM (active) and 21.7 µM (active) | 3.37 µM (active) and 27.3 µM (active) | inactive | inactive | inactive | inactive | inactive | inactive | inactive | inactive | inactive | inactive | – | – | – | inactive
CC(C)CON=O | inactive | inactive | inactive | inactive | inactive | inactive | inactive | inactive | inactive | inactive | inactive | inactive | inactive | inactive | inactive | inactive | inactive | inactive | – | inactive
CC[n+]1c(-c2ccccc2)c2cc(N)ccc2c2ccc(N)cc21 | 3.35 µM (active) and 10.6 µM (active) and 2.16 µM (active) | inactive | 9.44 µM (active) and inactive | 23.7 µM (active) and 54.2 µM (active) | inactive | 2.21 µM (active) | inactive | inactive | inactive | inactive | inactive | inactive | inactive | inactive | inactive | inactive | – | – | inactive | inactive
c1ccc(C2CO2)cc1 (configuration not stated) | inactive | inactive | inactive | inactive | inactive | inactive | inactive | inactive | inactive | inactive | inactive | inactive | inactive | inactive | inactive | inactive | inactive | inactive | inactive | inactive
C[C@]12CCC(=O)C=C1CC[C@@H]1[C@@H]2CC[C@@]2(C)[C@H]1CC[C@]2(C)O | 21.7 µM (active) | inactive | inactive and 54.5 µM (active) | inactive | inactive | inactive | inactive | inactive | inactive | inactive | inactive | inactive | inactive | inactive | inactive | inactive | inactive | 6.01 µM (active) and 4.25 µM (active) and 2.61 µM (active) | inactive | inactive
